Experimental data published in PubChem BioAssay (NCI).
About 83,000 compounds went through this panel and 20% of them were active in at least one assay; those are over-represented in the sample as a whole.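 Single-dose data. Exposure time 48 hours. Values below 10 considered active.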 Unmarked numbers belong to inactive results. Calls of active or inactive are those of the source.

Key:
Experiment in all cases: NCI-60 one-dose screen, 48 h (100 = growth as untreated, 0 = no growth, -100 = all killed)
Conditions in all cases: 10 µM unless noted
NCI-H23 lung = tested on: NCI-H23 lung
NCI-H226 lung = tested on: NCI-H226 lung
NCI-H322M lung = tested on: NCI-H322M lung
HOP-62 NSCLC = tested on: HOP-62 NSCLC
NCI-H460 lung = tested on: NCI-H460 lung
HOP-92 NSCLC = tested on: HOP-92 NSCLC
NCI-H522 lung = tested on: NCI-H522 lung
A549/ATCC NSCLC = tested on: A549/ATCC NSCLC
786-0 renal = tested on: 786-0 renal
COLO 205 colon = tested on: COLO 205 colon
DU-145 prostate = tested on: DU-145 prostate
K-562 leukemia = tested on: K-562 leukemia
MALME-3M melanoma = tested on: MALME-3M melanoma
MDA-MB-231 breast = tested on: MDA-MB-231 breast
RXF 393 renal = tested on: RXF 393 renal
SF-268 CNS = tested on: SF-268 CNS
SF-295 CNS = tested on: SF-295 CNS
SF-539 CNS = tested on: SF-539 CNS
UACC-257 melanoma = tested on: UACC-257 melanoma
M14 melanoma = tested on: M14 melanoma

SMILES	growth (NCI-H23 lung)	growth (NCI-H226 lung) [%]	growth (NCI-H322M lung)	growth (HOP-62 NSCLC)	growth (NCI-H460 lung)	growth (HOP-92 NSCLC)	growth (NCI-H522 lung)	growth (A549/ATCC NSCLC)	growth (786-0 renal)	growth (COLO 205 colon)	growth (DU-145 prostate)	growth (K-562 leukemia)	growth (MALME-3M melanoma)	growth (MDA-MB-231 breast) [%]	growth (RXF 393 renal)	growth (SF-268 CNS)	growth (SF-295 CNS)	growth (SF-539 CNS)	growth (UACC-257 melanoma)	growth (M14 melanoma)
Oc1ccc2ccccc2c1CN1CCOCC1	104%	105	112%	122%	115%	102%	110%	99.7%	109%	106%	124%	118%	121%	109	128%	102%	110%	81.4%	120%	98%
Cc1cc2nc(C)c(C)nc2cc1C	93.7%	84	118%	92.5%	101%	63.8%	95.6%	101%	103%	98.7%	115%	119%	109%	101	109%	109%	89%	104%	97.8%	108%
C=CC(=O)OC1CCC(C(C)(C)CC)CC1 (stereo not given)	108%	106	110%	103%	105%	115%	100%	109%	105%	105%	113%	109%	110%	106	113%	102%	120%	105%	115%	107%
C1Cc2onc(-c3noc4c3CCC4)c2C1	105%	120	103%	103%	137%	108%	96.5%	104%	106%	115%	115%	109%	108%	116	134%	110%	104%	108%	110%	110%
C1CCc2onc(-c3noc4c3CCCCC4)c2CC1	110%	123	102%	101%	140%	93.6%	95.8%	102%	103%	118%	118%	103%	106%	114	139%	92.9%	99.5%	104%	107%	112%
Nc1ccn(C2OC(CO)C(O)C2F)c(=O)n1 (stereo not given)	83.7%	101	107%	63.5%	70.1%	78.3%	51.4%	68%	79.9%	65.1%	89.4%	83.7%	73%	89.2	100%	86.3%	98.6%	92.2%	95.1%	65.4%
O=C(O)CCCCCNC(=O)OCc1ccccc1	102%	105	95.1%	101%	101%	92.3%	107%	100%	102%	99%	98%	124%	97.2%	102	119%	100%	99.8%	97.5%	112%	92.7%
NC(=S)c1c(N)n(C2OC(CO)C(O)C2O)c2ncnc(N)c12 (stereo not given)	-0.783% (active)	14	-25.8% (active)	3.76% (active)	-0.26% (active)	-21.5% (active)	-53.5% (active)	5.46% (active)	-0.846% (active)	-50.9% (active)	4.75% (active)	-17.2% (active)	-53.4% (active)	29.7	-69.3% (active)	-3.78% (active)	-0.294% (active)	-51.2% (active)	-10.2% (active)	-24.5% (active)
Cc1cc2c(C(C)C)c(O)c(O)c(C=Nc3ccccc3[N+](=O)[O-])c2c(O)c1-c1c(C)cc2c(C(C)C)c(O)c(O)c(C=Nc3ccccc3[N+](=O)[O-])c2c1O	71.4%	82.8	89.2%	83.4%	87%	61%	64.4%	52%	96.1%	94.7%	94.6%	34.9%	93.5%	74.4	83.2%	73.5%	82%	97.2%	92.6%	88%
